# Test results: PubChem BioAssay AID1626 (SRMLSC, 2009)
# The campaign covered roughly 220,000 compounds. About 2,000 (0.91%) were called active. Another 2% or so got no clear call; they are omitted. Rule as the data show it: inconclusive = inhibition above about 80% without an active follow-up result; inactive = below that; test concentration not stated here. A selection follows. Entries with a potency or affinity are not part of this list.
# Test: M. tuberculosis H37Rv growth inhibitors, H37Rv strain (AID 1626);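 also: bacteria incubated seven days before Alamar blue readout; 0% = bacteria only wells and 100% = bacteria with antibiotic wells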
# Settings: active compounds read high, concentration not given here
row,SMILES,inhibition
1,Fc1ccccc1CN1CCCN(C(=S)Nc2cccc(Cl)c2)C1,-6.44% (inactive)
2,c1ccc(-c2nnc(N3CCOCC3)nc2-c2ccccc2)cc1,4.29% (inactive)
3,C=CCn1c(=NC(=O)c2cc(Cl)sc2Cl)sc2cc(S(N)(=O)=O)ccc21,52.4% (inactive)
4,COCCn1c(=NC(=O)c2cc(Cl)sc2Cl)sc2cc(S(N)(=O)=O)ccc21,17.1% (inactive)
5,COc1ccc(Nc2nnc(C)c(=O)[nH]2)c(OC)c1,0% (inactive)
6,CCCCCCC(=O)N1CCN(c2cc3c(cc2F)c(=O)c(C(=O)O)cn3CC)CC1,0.13% (inactive)
7,CCn1cc(C(=O)O)c(=O)c2cc(F)c(N3CCN(C(=O)Nc4ccccc4)CC3)cc21,74.6% (inactive)
8,CCn1cc(C(=O)NCc2ccco2)c(=O)c2cc(F)c(N3CCN(C(=O)c4ccco4)CC3)cc21,71.1% (inactive)
9,CCn1cc(C(=O)O)c(=O)c2cc(F)c(N3CCN(C(=S)NC(=O)c4ccccc4)CC3)cc21,30.7% (inactive)
10,CCn1cc(C(=O)NCc2ccncc2)c(=O)c2cc(F)c(N3CCN(C(=O)c4ccco4)CC3)cc21,10.2% (inactive)
11,CCn1cc(C(=O)O)c(=O)c2cc(F)c(N3CCN(C(=S)NC(=O)c4ccccc4F)CC3)cc21,62.5% (inactive)
12,CCn1cc(C(=O)O)c(=O)c2cc(F)c(N3CCN(S(=O)(=O)c4ccc(Br)cc4)CC3)cc21,13.5% (inactive)
13,CCn1cc(C(=O)O)c(=O)c2cc(F)c(N3CCN(C(=S)NC(=O)c4ccccc4Cl)CC3)cc21,29.7% (inactive)
14,CCN1C(=O)N[C@@H](c2ccccc2)[C@@H](C(=O)OC)[C@H]1C,-12.7% (inactive)
15,CC(=O)OCCNc1nc(-c2ccccc2)nc2ccccc12,-5.25% (inactive)
16,CCCN(Cc1ccccc1)C(=S)Nc1cccc(C)c1C,3.47% (inactive)
17,CCC(C)C(=O)Nc1cccc(SC)c1 (stereo unspecified),0.86% (inactive)
18,COc1cc2[nH]c(=S)nc(NC3CCCC3)c2cc1OC,0.6% (inactive)
19,CCN(CC)NC(=O)Nc1ccccc1,-12% (inactive)
20,CCOc1ccc(NC(=O)CSc2nnc(Cc3cccn3C)n2-c2ccc(F)cc2)cc1,-6.5% (inactive)
21,Nc1ncnc2c1ncn2[C@@H]1O[C@H](CO)[C@@H](O)[C@H]1O,-2.69% (inactive)
22,Nc1ncnc2c1ncn2[C@@H]1O[C@H](CO)[C@@H](O)[C@@H]1O,-0.73% (inactive)
23,Nc1nc(F)nc2c1ncn2[C@@H]1O[C@H](CO)[C@@H](O)[C@@H]1O,72.3% (inactive)

row,SMILES,inhibition
1,Nc1ncnc2c1ncn2C1OC(CO)C(O)C1O (stereo unspecified),-1.34% (inactive)
2,CC(=O)Oc1ccc(N2C(=O)C3C(C2=O)C(C(=O)c2ccc(Cl)cc2)N2CCCC32)cc1 (stereo unspecified),-5.33% (inactive)
3,CCOC(=O)/C=C1\SCC(=O)N1CC(=O)NC12CC3CC(CC(C3)C1)C2,6.97% (inactive)
4,CN(C)/C=C1\C(=O)N(c2ccc(Cl)cc2)CS1(=O)=O,-3.16% (inactive)
5,CC1CCN(c2c(NCC3CCC(C(=O)NCCc4ccc(Cl)cc4)CC3)c(=O)c2=O)CC1 (stereo unspecified),11.6% (inactive)
6,O=C(NCc1ccc(Cl)cc1)C1CCC(CNc2c(N3CCCCC3)c(=O)c2=O)CC1 (stereo unspecified),5.8% (inactive)
7,CC1CCN(c2c(NCC3CCC(C(=O)N4CCCC(C)C4)CC3)c(=O)c2=O)CC1 (stereo unspecified),-5.27% (inactive)
8,O=C(C1CCC(CNc2c(N3CCCCC3)c(=O)c2=O)CC1)N1CCCC1 (stereo unspecified),-3.71% (inactive)
9,CCNC(=O)CC1C(=O)N(CC)C(=S)N1NC(=O)c1ccccc1 (stereo unspecified),-3.85% (inactive)
10,CCCCOc1ccc(C(NC(=O)OCC)NC(=O)OCC)cc1,5.59% (inactive)
11,CC(C)OC(=O)CN1C(=O)C(C)(C)Oc2ccc(C(=O)NC3CC3)cc21,-5.84% (inactive)
12,Cc1cc(C(=O)CCl)c(C)n1CCc1ccccc1,66.4% (inactive)
13,COC(=O)c1ccc(-n2c(C)cc(C(=O)CCl)c2C)cc1,53.5% (inactive)
14,Cc1cc(C(=O)CSc2ncccn2)c(C)n1Cc1ccco1,6.3% (inactive)
15,Cc1cc(C(=O)COc2ccccc2C(N)=O)c(C)n1C,0.29% (inactive)
16,Cc1cc(C(=O)C(C)Cl)c(C)n1Cc1ccco1 (stereo unspecified),0.64% (inactive)
17,Cc1cc(C(=O)COc2ccccc2C(N)=O)c(C)n1CC1CCCO1 (stereo unspecified),1.33% (inactive)
18,COc1ccc(C(=O)c2ccc(OC)cc2OC)cc1,0.13% (inactive)
19,Cc1ccc(N=CC=C2OC(C)(C)C(C)(C)O2)c(C)c1,-2.12% (inactive)
20,CC(=O)C1=C(O)C(=O)N(CCc2c[nH]c3ccccc23)C1c1cccc(O)c1 (stereo unspecified),1.15% (inactive)
21,CC(C)=CC(=O)Nc1ccc2c(c1)OCO2,-4.24% (inactive)
22,CS(=O)(=O)N(CC(=O)Nc1cccc([N+](=O)[O-])c1)c1ccccc1,-4.25% (inactive)
23,Cn1c(=O)n(Cc2ccccc2)c2ccccc21,-7.14% (inactive)

row,SMILES,inhibition
1,COc1cccc2sc(Nc3nnc(-c4cccs4)o3)nc12,-3.65% (inactive)
2,COc1cccc2sc(Nc3nnc(-c4ccccc4Cl)o3)nc12,52.8% (inactive)
3,COc1ccc(-c2nnc(Nc3nc4c(OC)cccc4s3)o2)c(OC)c1,3.73% (inactive)
4,NNc1nc2c(F)cccc2s1,8.41% (inactive)
5,COc1ccccc1-c1nnc(Nc2nc3c(OC)cccc3s2)o1,8.74% (inactive)
6,Fc1cccc2sc(Nc3nc4c(F)cccc4s3)nc12,43% (inactive)
7,O=C(COC(=O)c1cccc2ccccc12)NCC1CCCO1 (stereo unspecified),-2.85% (inactive)
8,CCn1cc(C2C3=C(CC(C)(C)CC3=O)N(c3ccccc3)C3=C2C(=O)CC(C)(C)C3)c(C)n1,-3.23% (inactive)
9,CCC1=C(OC(=O)N(CC)CC)N2C(=O)OC(=NCCOC)[C@]2(Cc2ccccc2)[C@H]2C1=CC[C@H]1C(=O)NC(=O)[C@H]12,10.1% (inactive)
10,O=C(NC1CCCCC1)c1nn2c(C(F)(F)F)cc(-c3ccco3)nc2c1Br,1.53% (inactive)
11,COCCn1c(SCC(=O)Nc2ccccc2OC)nc2c(oc3ccccc32)c1=O,3.65% (inactive)
12,COc1ccc(SCCC(=O)NCc2ccncc2)cc1,-7.49% (inactive)
13,Cc1cccc(N2CCN(C(=O)c3cccc(N4C(=O)C5CC=CC(C)C5C4=O)c3)CC2)c1C (stereo unspecified),-7% (inactive)
14,COc1ccc(C2C(C(=O)Nc3ccc(F)cc3)=C(C)Nc3nc(CCCO)nn32)cc1 (stereo unspecified),-9.75% (inactive)
15,CCc1ccc2c(c1)C(=O)c1ccccc1C2=O,7.07% (inactive)
16,CC(C)(C)c1ccc2c(c1)C(=O)c1ccccc1C2=O,7.48% (inactive)
17,O=C1c2ccccc2-c2nnc(-c3ccccc3)cc21,-2.39% (inactive)
18,Cc1ccc(-c2ccc3c(c2)S(=O)(=O)c2ccccc2C3=O)cc1,-4.26% (inactive)
19,Nc1ccc2c(c1)CC(=O)c1ccccc1S2,9.71% (inactive)
20,Nc1ccc2c(c1)CCC2=O,-8.13% (inactive)
21,O=C(OCC(=O)N1CCN(C(=O)c2ccco2)CC1)c1cccc(S(=O)(=O)N2CCc3ccccc32)c1,2.78% (inactive)
22,CC(C)C(=O)N1CCN(c2ccc([N+](=O)[O-])cc2Cl)CC1,0.58% (inactive)
23,COc1ccc(/C=N/NC(=O)C(C)n2nnc3ccccc32)cc1OC (stereo unspecified),-3.28% (inactive)

row,SMILES,inhibition
1,C=CCN1C(=O)C(Cc2ccc(OC)cc2)S/C1=N\N=C\c1cccs1 (stereo unspecified),-5.41% (inactive)
2,COc1ccc(OC)c(C(=O)c2ccc(C(=O)N3CCCCC3)cc2)c1,-2.08% (inactive)
3,Cc1cc(Br)c2c(c1)/C(=C/C(=O)c1cccs1)C(=O)N2,79.9% (inactive)
4,CCc1ccc2c(c1)C(O)(CC(=O)c1cccs1)C(=O)N2 (stereo unspecified),3.05% (inactive)
5,O=C(/C=C1\C(=O)Nc2ccccc21)/C=C1\C(=O)Nc2ccccc21,9.02% (inactive)
6,Cc1cccc2c1NC(=O)/C2=C\C(=O)c1cccs1,12.6% (inactive)
7,Cn1c(N)c(C(=O)COC(=O)C2CC(=O)N(Cc3ccccc3)C2)c(=O)n(C)c1=O (stereo unspecified),0.39% (inactive)
8,CC(C)(C)Nc1nc(SCC(=O)Nc2ccccc2)nc(N2CCOCC2)n1,-1.07% (inactive)
9,O=C(Nc1ccccc1)c1ccn[nH]1,-7.96% (inactive)
10,COc1ccccc1CNc1ncnc2cc(Cl)ccc12,-2.22% (inactive)
11,CC(C)N1CCC(N2CCN(C/C=C/c3ccccc3)CC2CCO)CC1 (stereo unspecified),-1.35% (inactive)
12,Cc1ccc(C(c2nnnn2C(C)(C)C)N2CCN(C3CCCC3)CC2)cc1 (stereo unspecified),-4.57% (inactive)
13,Cc1cc(C)c(-c2cc(NC(=O)CSc3nncn3C)n(-c3ccccc3)n2)cc1C,5.63% (inactive)
14,CCOC(=O)C1=C(CC)Nc2ccccc2N=C1NC(=O)c1cc(S(=O)(=O)N(C)C)ccc1Cl,5.31% (inactive)
15,CCOC(=O)C1=C(CC)Nc2ccccc2N=C1NC(=O)Nc1ccccc1OC,5.38% (inactive)
16,Cc1ccc(SCc2cc(=O)[nH]c(/N=C(\N)Nc3cccc4ccccc34)n2)cc1,2.6% (inactive)
17,CC1(C)CC(=O)C2=C(C1)NC1=C(C(=O)c3ccccc31)C2c1ccccc1 (stereo unspecified),14.8% (inactive)
18,COc1cc(C2C3=C(CC(C)(C)CC3=O)NC3=C2C(=O)c2ccccc23)ccc1O (stereo unspecified),2.3% (inactive)
19,Cc1ccc(C2C3=C(CC(C)(C)CC3=O)NC3=C2C(=O)c2ccccc23)cc1 (stereo unspecified),9.84% (inactive)
20,CC1(C)CC(=O)C2=C(C1)NC1=C(C(=O)c3ccccc31)C2c1ccc(O)cc1 (stereo unspecified),7.92% (inactive)
21,CC1(C)CC(=O)C2=C(C1)NC1=C(C(=O)c3ccccc31)C2c1cccnc1 (stereo unspecified),11.2% (inactive)
22,CC1(C)CC(=O)C2=C(C1)NC1=C(C(=O)c3ccccc31)C2c1ccc(Cl)cc1 (stereo unspecified),44.9% (inactive)
